# A selection: hits, their analogues and other compounds. The true share with any hit is near 4.3%.
# TRPM1 prom inh: MITF TRPM1 promoter inhibition in SK-MEL-5 cells; AID 488899; inhibition, % at 12.5 µM; 330,000 tested, 0.83% active; SK-MEL-5 TRPM1 promoter luciferase, 24 h;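 active = mean inhibition across replicates of 60% or more, whatever share of single replicates reaches that level; inconclusive = some that reach 60%, reason not given; inactive = mean inhibition across replicates below 60%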
# KKLEB cytotox: CF airway cell cytotoxicity counter-screen; activity change (cytotoxicity), % at 5 µM; 360,000 tested, 0.36% active; KKLEB CF airway cells viability, ATPlite luminescence, overnight; hits give low values; cells stimulated with P. aeruginosa culture filtrate;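 active = corrected activity change at or below -50% at 5 µM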
# Peg3 prom inh: inhibitors of Peg3 promoter. HeLa PEG-Prom luciferase reporter, luminescence, overnight. inhibition, % at 20 µM. 360,000 tested, 1.7% active;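 active = inhibition of at least 50% at 20 µM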
# CHOP inhibitor: blocks CHOP induction under ER stress; AID 2732; CHO-K1 CHOP-promoter luciferase, tunicamycin-induced, 15-18 h; 220,000 tested, 3.8% active; inhibition, % at 10 µM;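 active = compounds that reduced the stress-induced luciferase reporter signal by more than about 70% of percent inhibition, limit read from the data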;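 also: 0% = tunicamycin plus vehicle and 100% = wells without tunicamycin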
# HIF-2a block: blocks HIF-2a reporter activity; inhibition, % at 18.8 µM; AID 624352; 786-0 RCC cells HIF-2a reporter, luciferase luminescence, overnight; 360,000 tested, 0.72% active;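 active = inhibition of the luminescence signal of 40% or more relative to plate controls, in a single-dose primary screen at 18.75 µM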
# CF NFkB inh: cystic fibrosis NF-kB activation inhibition | KKLEB NF-kB-GFP reporter, PAF-induced, GFP fluorescence overnight | inhibition, % at 5 µM | 360,000 tested, 0.86% active | AID 588850;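 active = at least 50% inhibition at 5 µM, scaled per plate between neutral and stimulator controls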;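 also: PAF is a Pseudomonas aeruginosa culture filtrate used as stimulus; plate controls were PAF-stimulated DMSO wells for no effect and unstimulated DMSO wells for full effect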
# Mdm2 MdmX conf: Mdm2/MdmX (human) interaction inhibition, confirmed. shares compounds with HIF-2a block. SaOS-2 split-luciferase Mdm2/MdmX complementation, luminescence. inhibition, % at 8 µM. 740 tested, 99% active;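 active = mean inhibition of the luminescence signal across two replicates at or above 26 percent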
# Target sequence (O15151 whole entry, looked up): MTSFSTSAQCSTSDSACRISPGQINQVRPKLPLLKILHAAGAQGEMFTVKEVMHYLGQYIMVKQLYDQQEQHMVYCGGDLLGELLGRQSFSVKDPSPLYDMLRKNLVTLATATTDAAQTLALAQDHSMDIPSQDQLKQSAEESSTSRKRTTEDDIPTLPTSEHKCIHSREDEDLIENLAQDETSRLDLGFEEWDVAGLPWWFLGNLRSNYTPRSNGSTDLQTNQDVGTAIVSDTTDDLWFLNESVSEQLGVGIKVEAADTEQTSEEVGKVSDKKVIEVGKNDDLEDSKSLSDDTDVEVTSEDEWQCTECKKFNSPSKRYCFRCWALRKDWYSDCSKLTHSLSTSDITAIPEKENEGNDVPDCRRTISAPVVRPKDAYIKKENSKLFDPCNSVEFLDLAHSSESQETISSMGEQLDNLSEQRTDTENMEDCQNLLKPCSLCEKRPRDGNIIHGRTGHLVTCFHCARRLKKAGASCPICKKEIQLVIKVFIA
# Target sequence (Q00987 whole entry, looked up): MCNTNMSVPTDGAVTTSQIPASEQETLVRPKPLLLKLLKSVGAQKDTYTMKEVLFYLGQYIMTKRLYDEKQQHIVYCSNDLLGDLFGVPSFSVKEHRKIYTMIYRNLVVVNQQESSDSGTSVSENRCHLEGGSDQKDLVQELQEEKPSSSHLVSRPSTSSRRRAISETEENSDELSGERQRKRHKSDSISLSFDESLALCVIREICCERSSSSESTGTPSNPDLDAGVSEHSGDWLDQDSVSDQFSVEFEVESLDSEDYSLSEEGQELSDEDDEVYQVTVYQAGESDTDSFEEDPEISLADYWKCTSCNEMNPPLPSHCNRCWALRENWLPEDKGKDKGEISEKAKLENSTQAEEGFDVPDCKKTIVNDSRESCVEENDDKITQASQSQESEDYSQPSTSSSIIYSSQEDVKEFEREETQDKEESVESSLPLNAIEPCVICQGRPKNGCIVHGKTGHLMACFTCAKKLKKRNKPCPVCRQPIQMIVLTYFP
# HIF-2a inh conf: HIF-2a inhibition, single concentration confirmation | shares compounds with HIF-2a block | 786-0 RCC cells, HIF-2a luciferase reporter luminescence, overnight | inhibition, % at 18.8 µM | 1,800 tested, 56% active | AID 651580;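 active = mean inhibition across four replicates of at least 40 percent at the single tested concentration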
# HIF-1a cs: inhibits HIF-1a reporter, a counter-screen for HIF-2a inhibitors; AID 651589; 1,800 tested, 72% active; MiaPaCa-2 HIF-1a luciferase reporter, desferoxamine, overnight; shares compounds with HIF-2a block; inhibition, % at 18.8 µM;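 active = mean inhibition of the reporter signal across four replicates at the single tested dose of 50% or more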
# * marks the source's active call; other numbers are inactive results; ? = inconclusive; / = no result given.
SMILES,TRPM1 prom inh,KKLEB cytotox,Peg3 prom inh,CHOP inhibitor,HIF-2a block,CF NFkB inh,HIF-2a inh conf,HIF-1a cs,others
CCCn1c(=O)c(C(=O)N/N=C/c2ccc(F)cc2)c(O)c2ccccc21,8.1,-48.5,14.0,44.4,6.5,37.6,/,/,
Cc1ccc(S(=O)(=O)c2cc3cc(Br)ccc3oc2=O)cc1,3.2,-5.7,-50.6,3.4,15.4,27.6,/,/,
CCCCCCCCCCn1ccc(=N)cc1,76.9*,-46.6,46.2,80.1*,37.0,39.5,/,/,Mdm2 MdmX conf=98.0*
CCOC(=O)Cc1nnc(NC(=O)CCc2ccccc2)s1,1.8,9.8,6.5,/,12.4,-6.6,/,/,
NCCCn1cnc2ccccc21,11.0,1.8,3.8,7.5,47.5*,8.0,1.1,24.9,
COc1ccc(/C=C2\N=C(c3ccc(C)cc3)OC2=O)cc1,1.7,20.8,17.9,/,12.3,-5.9,/,/,
C=C1C(=O)[C@]23C[C@H]1CC[C@H]2[C@]1(C)[C@@H](OC(C)=O)CC[C@@](C)(C(=O)OC)[C@H]1C[C@@H]3OC(C)=O,/,-97.2*,98.7*,/,97.4*,94.8*,98.0*,106.7*,
C=CCn1cccc(/C=C/C(=O)c2ccc(C(C)(C)C)cc2)c1=S,3.5,-52.5*,102.0*,45.9,70.5*,37.2,60.8*,105.2*,
CNC[C@H](CC1CCCCC1)NC[C@H](CO)NCCc1cccc(C(F)(F)F)c1,57.4,-19.2,100.7*,/,1.9,30.7,/,/,Mdm2 MdmX conf=103.2*
CCCCCCCCn1c(=O)c(C(=O)OCC)c(O)c2ccccc21,-5.8,10.6,1.8,47.4,30.0,-10.0,/,/,
CC1(c2ccccc2Cl)NC(=O)N(CC(=O)N2c3ccccc3NC(=O)C2(C)C)C1=O (stereo not given),8.9,11.2,-10.9,/,6.3,2.4,/,/,
CN(C)/C=C/c1c([N+](=O)[O-])c2ccc(O)cc2n1-c1ccccc1,-12.1,-2.9,51.8*,37.9,28.1,83.6*,/,/,Mdm2 MdmX conf=90.2*
CN(C)S(=O)(=O)c1ccc2nc(NC(=O)c3cccnc3)sc2c1,-56.5,-7.4,-171.3,-12.6,-223.9,16.4,/,/,
CCSc1nnc(NC(=O)c2ccc(S(=O)(=O)N(C)C)cc2)s1,-27.3,-7.0,-58.9,-8.1,-48.5,29.5,/,/,
N#C/C(=C\c1ccc(C#N)cc1)C(=O)c1ccccc1,-10.1,-2.0,4.7,-12.8,14.4,1.3,/,/,
C[C@H]1CN([C@@H](C)CO)C(=O)CCCn2nncc2CO[C@@H]1CN(C)C(=O)NC1CCCCC1,/,3.1,1.7,/,9.6,-21.2,/,/,
CN(C)c1ncnc2[nH]ncc12,-4.2,-7.2,2.0,/,5.9,17.7,/,/,
COC(=O)/C=C1/S/C(=N/NC(=O)c2ccc(Cl)cc2Cl)NC1=O,/,-3.9,5.7,-10.6,13.5,-4.1,/,/,
O=C(NC1CCN(Cc2ccccc2)CC1)c1ccc2c(c1)[nH]c(=O)n2Cc1ccc(F)cc1,22.2,-6.7,18.1,25.0,48.3*,-0.3,17.5,24.0,
NNC(=O)CCN1CCCCC1,-4.6,-3.3,-6.0,20.6,69.5*,-3.2,3.0,-0.8,
COc1ccc(/C=C\C(=O)c2c(O)ccc3c(C)cc(=O)oc23)cc1OC,-2.2,0.8,42.2,73.3*,54.9*,16.8,26.6,84.8*,
Cc1ccc(C2C(C#N)=C(N)N(c3ncn[nH]3)C3=C2C(=O)CC(C)(C)C3)cc1 (stereo not given),2.0,-3.5,8.7,12.5,44.0*,8.2,3.5,-0.3,
CC(=O)OCC1CC(COC(C)=O)C(COC(C)=O)CC1COC(C)=O (stereo not given),0.8,-7.5,-11.8,/,-2.5,12.7,/,/,
CC1(C)Cc2c(c(N3CCOCC3)nc3sc4c(NCCN)ncnc4c23)CO1,69.5*,-4.5,99.5*,/,45.2*,-11.3,2.4,44.2,
Cc1ccc(C)c(OCc2ccc(C(=O)NN)o2)c1,-7.7,-0.5,-1.9,16.3,40.1*,-17.5,28.6,-3.8,
SMILES,TRPM1 prom inh,KKLEB cytotox,Peg3 prom inh,CHOP inhibitor,HIF-2a block,CF NFkB inh,HIF-2a inh conf,HIF-1a cs,others
O=C(O)c1ccc(NC2=C(Cl)C(=O)c3ccccc3C2=O)cc1,96.3*,-88.9*,108.8*,34.2,93.9*,92.4*,/,/,Mdm2 MdmX conf=101.3*
Cc1ccc(/C=C/C(=O)c2ccc([N+](=O)[O-])o2)cc1,/,/,/,/,/,/,/,/,Mdm2 MdmX conf=103.2*
C=CCn1c(C)nnc1SCC(=O)Nc1nccs1,12.1,9.6,14.1,/,-3.8,4.5,/,/,
CC(C)C(N)c1csc(Nc2ccc(C(=O)c3ccccc3)cc2)n1 (stereo not given),/,-14.3,5.2,/,-16.9,19.4,/,/,
COc1ccc(C2=Nn3c(nnc3-c3cccnc3)SC2)cc1,-14.2,-10.1,16.9,-8.8,4.6,-14.2,/,/,
CSc1nc(C2CC2)cc(-c2cccs2)c1C#N,21.7,-62.8*,56.9*,8.1,51.1*,93.7*,35.4,32.4,
CCCCCc1ccc(OCCCC[n+]2ccccc2)c(CCCCC)c1,86.7*,-28.0,94.8*,-21.0,86.3*,48.8,30.0,102.8*,
CCC(=O)OCCNc1cc(Sc2nc3ccccc3s2)c2nonc2c1[N+](=O)[O-],59.4,14.8,98.7*,112.5*,52.6*,-5.7,36.3,61.2*,
OCC[C@@H]1C[C@H](O)[C@@H](O)[C@@]2(Cc3ccccc3O2)O1,1.7,2.6,3.7,/,17.1,11.3,/,/,
O=C(Cc1coc2cc3c(cc12)CCC3)OCC(=O)N1CCCC1=O,26.1,-15.8,27.6,40.3,79.8*,35.2,77.5*,83.3*,
O=C(CN(c1cccc(C(F)(F)F)c1)S(=O)(=O)c1ccc(Cl)c([N+](=O)[O-])c1)NCc1ccc(F)cc1,44.0,1.4,88.5*,-88.1,81.7*,8.7,39.6,104.5*,
CCOC(=O)c1sc(NC(=O)CSc2nnc(C(C)C)n2C)nc1C,1.0,4.9,11.6,-4.5,6.8,0.7,/,/,
O=C(Nc1cc2ccccc2oc1=O)c1ccccc1,63.2*,-7.9,53.5*,60.6,40.0*,-28.0,68.3*,62.7*,
O=CC(=Cc1ccccc1)c1ccccc1,/,-0.6,9.1,/,5.7,6.5,/,/,
CCCCn1c(=O)[nH]c(=O)c2c1nc(Cn1ncc(Cl)c(Cl)c1=O)n2CCC,92.1*,-80.7*,103.6*,/,95.9*,103.4*,71.2*,97.4*,Mdm2 MdmX conf=103.5*
COC(=O)[C@@]1(Cc2ccccc2)[C@H]2C(=O)N(Cc3ccccc3)C(=O)[C@H]2[C@H]2CN=C(SCc3ccc(Cl)cc3)N21,4.5,-9.4,-0.4,/,16.8,8.7,/,/,Mdm2 MdmX conf=103.0*
